Assay results taken from PubChem BioAssay (NCI).
This is part of a sample that, as a whole, favours compounds with a hit. Of some 83,000 tested, about 20% had one in any assay.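 How to read the values: 0–100, growth inhibition (40 = 60% inhibited); 0, no net growth; -100 to 0, cell death (-40 = 40% of starting cells died; -100 = all dead).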 Unmarked numbers belong to inactive results. The source made the active and inactive calls. Rule for the calls: active = growth percent below 10; inactive = the rest.

test system: HL-60(TB) leukemia; assay: NCI-60 one-dose screen, 48 h (100 = growth as untreated, 0 = no growth, -100 = all killed); settings: 10 µM unless noted

SMILES	growth
COc1cc(OC)cc(-c2n/c(=C\c3c(O)[nH]c4ccc(OC)cc34)cc3c2=Nc2ccccc2-3)c1	80%
CCCCCCCc1n(Cc2ccc3ccccc3c2)c2ccccc2[n+]1Cc1ccc2ccccc2c1	-63.7% (active)
NC(N)=Nc1nc2ccccc2n2c1nc1ccccc12	37.7%
